Screening results as filed in PubChem BioAssay.
Hits are enriched below; roughly 9.6% of the tested compounds scored in any of these assays.
USP30 block: human USP30 deubiquitinase inhibition; inhibition, % at 25 µM; AID 1645860; 5.3% of 47,000 active; purified USP30, Ub-rhodamine cleavage fluorescence
Target sequence (Q70CQ3 whole entry, looked up): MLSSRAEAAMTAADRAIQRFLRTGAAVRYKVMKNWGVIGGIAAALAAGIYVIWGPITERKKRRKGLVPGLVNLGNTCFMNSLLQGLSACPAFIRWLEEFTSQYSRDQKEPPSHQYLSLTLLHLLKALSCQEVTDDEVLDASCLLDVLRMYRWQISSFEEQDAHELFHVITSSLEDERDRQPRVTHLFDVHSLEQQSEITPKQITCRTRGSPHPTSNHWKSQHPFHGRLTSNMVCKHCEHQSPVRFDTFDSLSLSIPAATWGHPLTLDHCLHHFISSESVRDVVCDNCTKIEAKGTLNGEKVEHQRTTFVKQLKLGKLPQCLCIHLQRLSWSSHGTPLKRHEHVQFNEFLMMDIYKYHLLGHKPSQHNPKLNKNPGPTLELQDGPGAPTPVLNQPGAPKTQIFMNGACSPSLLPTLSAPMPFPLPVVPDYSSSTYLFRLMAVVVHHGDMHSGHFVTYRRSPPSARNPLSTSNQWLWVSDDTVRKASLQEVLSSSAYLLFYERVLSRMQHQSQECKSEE
USP17 block: blocks human USP17 ubiquitin-rhodamine cleavage. inhibition, % at 50 µM. purified USP17, Ub-rhodamine cleavage fluorescence, 3 h. AID 1645855. 6.5% of 47,000 active. A8MUK1
The depositor's hits bear a star. Rule as the data show it: active = inhibition above about 30%; inactive = the rest.

Results for COc1cccc(OCCCn2c(CN(C)C(=O)c3ccco3)nc3ccccc32)c1 ?
USP30 block: -20; USP17 block: -2

Results for O=C(c1ccco1)N1CCCn2nc(-c3cccnc3)cc2C1 ?
USP17 block: -8

What do the screens show for `Cc1noc(C)c1CN1C(=O)NC(C)(c2cc3ccccc3o2)C1=O` (stereo not drawn)?
USP30 block: -33

What do the screens show for `O=C(NCC1CCCCC1)N1CC[C@@H]2CNS(=O)(=O)[C@@H]2CC1`?
USP30 block: -20; USP17 block: -1

What do the screens show for `CCOC(=O)C1CCN(C(=O)c2ccc3c(c2)NC(=O)C2CCCN32)CC1` (stereo not drawn)?
USP30 block: 11; USP17 block: 73*

Results for CCCNC(=O)c1cc(-c2ccc(C)cc2)n(C2CCS(=O)(=O)C2)n1 (stereo not drawn) ?
USP30 block: 10; USP17 block: 2

Results for COc1ccc(CCn2c(=O)[nH]c3cc(C(=O)NCc4ccco4)ccc3c2=O)cc1OC ?
USP30 block: 7; USP17 block: -11

How did O=C(CCn1c(=O)c2ccccc2n(Cc2ccccc2F)c1=O)N1CC=C(c2ccccc2)CC1 do in these assays?
USP30 block: 25; USP17 block: 5

What do the screens show for `Cn1c(SCC(=O)N2CCCCC2)nnc1-c1ccc2c(c1)OCCO2`?
USP30 block: 25; USP17 block: 14

How did O=C1N[C@@H](Cc2ccccc2)C(=O)N2[C@H]3Nc4ccccc4[C@@]3([C@]34C[C@H]5C(=O)N[C@@H](Cc6ccccc6)C(=O)N5[C@H]3Nc3ccccc34)C[C@@H]12 do in these assays?
USP30 block: 49*; USP17 block: 53*

Results for Cc1nn(C)c(NC(=O)Nc2ccccc2F)c1C1=CCCCC1 ?
USP30 block: 34*; USP17 block: 24

How did O=C(Nc1cccc(C(F)(F)F)c1)c1nn(C2CCS(=O)(=O)C2)c2c1CCCC2 (stereo not drawn) do in these assays?
USP30 block: 31*; USP17 block: 10

Results for N#Cc1cccc(S(=O)(=O)N2CCc3nc4ccccc4n3CC2)c1 ?
USP30 block: 51*; USP17 block: 30*

Results for N#Cc1ccc(-c2ccc(OCC(=O)Nc3ccc4c(c3)OCO4)cc2)cc1 ?
USP30 block: 29; USP17 block: 56*

What do the screens show for `Cc1[nH]ncc1C(=O)N1CCCC(c2cccc(-n3ccnc3)n2)C1` (stereo not drawn)?
USP30 block: 5; USP17 block: -1

How did NC(=O)N1CCCCCC1C1CCN(c2ncnc3ccsc23)CC1 (stereo not drawn) do in these assays?
USP30 block: 32*; USP17 block: 24

How did CC1(C)Cc2c(sc3nc(SCCOc4ccccc4)nc(N)c23)CO1 do in these assays?
USP30 block: 16; USP17 block: 16

How did CCOC(=O)N1CCN(C(=O)c2ccc(CNS(=O)(=O)c3ccc(NC(C)=O)cc3)cc2)CC1 do in these assays?
USP30 block: 23; USP17 block: 17

Results for COc1ccc(-c2nc(-c3cn(-c4ccccc4)nn3)no2)c(OC)c1 ?
USP30 block: 94*; USP17 block: 71*

Results for COc1cccc(-n2c(SCC(=O)Nc3ccc4c(c3)OCCO4)nnc2-c2c[nH]c3ccccc23)c1 ?
USP30 block: 21; USP17 block: -18

Results for O=C(Cc1nc(-c2ccccc2)n[nH]1)Nc1ccc(F)cc1F ?
USP30 block: -21; USP17 block: -19

What do the screens show for `Cc1onc(-c2ccccc2)c1CNC(=O)C1CCN(c2nccc(C(F)(F)F)n2)CC1`?
USP17 block: 76*

What do the screens show for `COc1c([C@@H](O)CC(C)C)ccc2c1C(=O)OCc1cc(C)cc(O)c1O2`?
USP30 block: -21; USP17 block: -1

How did COc1ccc(-c2cn3c(-c4ccccc4)c(-c4ccccc4)nc3n2CCc2ccccc2)cc1 do in these assays?
USP30 block: -13; USP17 block: 27

Results for Cc1nc(SCC(=O)Nc2ccc(C)c(C)c2)c2oc3ccccc3c2n1 ?
USP30 block: 12; USP17 block: 36*

What do the screens show for `O=C1CCSc2ccccc2N1Cc1ccc([N+](=O)[O-])cc1`?
USP30 block: 33*; USP17 block: 1

What do the screens show for `O=C(COC(=O)c1ccc2ccccc2n1)Nc1ccc(F)cc1`?
USP30 block: -427; USP17 block: -173

Results for CCCc1cc2c(=O)c(-c3ccc4c(c3)OCCCO4)coc2cc1OC(=O)N(C)C ?
USP30 block: 15; USP17 block: 5

How did COC(=O)c1cccc(NC(=O)c2ccc(OC)c(S(=O)(=O)N3CCCc4ccccc43)c2)c1 do in these assays?
USP30 block: -72; USP17 block: -14

How did CCN1C(=O)[C@H]2CN(C(C)=O)C[C@H]2C12CCN(C(=O)NCCc1ccc(F)cc1)CC2 do in these assays?
USP30 block: -1; USP17 block: 3

Results for COc1ccc(OC)c(CCNC(=O)CCC2=NS(=O)(=O)c3ccc(C(F)(F)F)cc3N2)c1 ?
USP30 block: 33*; USP17 block: 77*

What do the screens show for `O=C1O/C(=C\C=C\CO)C=C1/C=C/CO`?
USP30 block: -318; USP17 block: -97

How did Cn1nnnc1SCC(=O)c1cc2ccccc2oc1=O do in these assays?
USP30 block: -8; USP17 block: 25

How did CCc1nc2c(C#N)c(-c3ccc(Cl)cc3)ccn2n1 do in these assays?
USP30 block: 83*; USP17 block: 66*

How did COc1ccc2cc(C(C)C(=O)NCc3ccccc3)ccc2c1 (stereo not drawn) do in these assays?
USP30 block: 42*; USP17 block: 12

What do the screens show for `c1ccc(-c2cc(Nc3c4c(nc5ccccc35)CCCC4)n[nH]2)cc1`?
USP30 block: -45; USP17 block: 44*

Results for CN(C1CCCCC1)S(=O)(=O)N1CCCC(C(=O)NCc2ccccc2Cl)C1 (stereo not drawn) ?
USP30 block: 12; USP17 block: -1

Results for Cc1nnc(-c2csc(S(=O)(=O)NC3CCCCC3)c2)o1 ?
USP30 block: 19; USP17 block: 5

What do the screens show for `O=C(COc1ccccc1-c1nnc(-c2ccccc2)o1)Nc1ccccc1Cl`?
USP30 block: 9; USP17 block: 9

Results for Cn1c(=O)cc(SCC(=O)N2CCN(c3ccc([N+](=O)[O-])cc3)CC2)c2ccccc21 ?
USP30 block: inactive; USP17 block: -102

Results for O=C(NCc1ccc2c(c1)OCO2)c1cn(-c2cc(N3CCOCC3)ncn2)cn1 ?
USP30 block: -25; USP17 block: 12

How did CCC1CN(S(=O)(=O)c2ccc3c(c2)NC(=O)CCS3)c2cc(C)ccc2O1 (stereo not drawn) do in these assays?
USP30 block: 43*; USP17 block: 20

How did O=C(NCCc1ccccc1)c1ccc2c(=O)n(CCC3=CCCCC3)c(=O)[nH]c2c1 do in these assays?
USP30 block: 0; USP17 block: -9

How did Cc1ccn(-c2ccc(C(=O)N3CCSCC3)cn2)n1 do in these assays?
USP30 block: 18; USP17 block: 6

What do the screens show for `CC(=O)Nc1ccc(N2C(=O)c3cc(-c4ccco4)nn3CC2(C)C(=O)NCc2ccc(F)cc2)cc1` (stereo not drawn)?
USP30 block: -90; USP17 block: -20

Results for CC1CCN(c2ccc3nnc(CCC(=O)N4CCCC4)n3n2)CC1 ?
USP30 block: 13; USP17 block: 6

Results for O=C(C1CCCN1c1nnc(N2CCCC2=O)s1)N1CCN(c2ccccc2F)CC1 (stereo not drawn) ?
USP30 block: 24; USP17 block: -6
